Values joined by “and” are separate entries in the source; they are usually repeats but may differ in a detail not shown here. Equal entries are not always repeated. Hit rate of the full screen: of about 5,500 compounds, about 2,000 (36%) were called active. Not shown: some 18% with an inconclusive outcome. No stated cut-off is given here; in the data, active means normalized growth mostly below about 0.91 (no sharp cut-off); inconclusive means no clear call, values can overlap the other calls; inactive means mostly above about 0.92. The list shows a part of the results.
Experiment: chemical genetic growth profiling, strain panel (AID 1159580);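 further: tested at 20 µM; growth read once vehicle control cultures reached saturation at 30 °C; 1 = growth at the plate median or of vehicle wells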
Conditions: S. cerevisiae deletion strains, growth OD

Measured: normalized growth

C=CC(C1=CC(=O)C=CC1=O)c1ccccc1 (stereo unspecified)
active: locus YDL134C, strain PPH21, stronger effect = lower value 0.863 | locus YDR162C, strain NBP2, stronger effect = lower value 0.778 | locus YGL086W, strain mad1, stronger effect = lower value 0.927 | locus YGR078C, strain PAC10, stronger effect = lower value 0.805 | locus YGR229C, strain SMI1, stronger effect = lower value 0.722 | locus YKR001C, strain vps1, stronger effect = lower value 0.887 | locus YLR039C, strain RIC1, stronger effect = lower value 0.64 | locus YLR262C, strain YPT6, stronger effect = lower value 0.551 | locus YLR330W, strain CHS5, stronger effect = lower value 0.882 | locus YLR418C, strain cdc73, stronger effect = lower value 0.823 | locus YNL233W, strain BNI4, stronger effect = lower value 0.815 | locus YNL307C, strain MCK1, stronger effect = lower value 0.674 | locus YOR184W, strain ser1, stronger effect = lower value 0.811 | locus YPR163C, strain tif3, stronger effect = lower value 0.849
inactive: locus YAL021C, strain ccr4, stronger effect = lower value 1.01 | locus YAL026C, strain drs2, stronger effect = lower value 0.983 | locus YAL030W, strain snc1, stronger effect = lower value 1 | locus YBL061C, strain skt5, stronger effect = lower value 1 | locus YBR009C, strain hhf1, stronger effect = lower value 0.995 | locus YBR021W, strain FUR4, stronger effect = lower value 0.982 | locus YBR023C, strain chs3, stronger effect = lower value 1.01 | locus YBR171W, strain sec66, stronger effect = lower value 1.02 | locus YBR229C, strain ROT2, stronger effect = lower value 0.974 | locus YBR231C, strain swc5, stronger effect = lower value 1.01 | locus YBR279W, strain paf1, stronger effect = lower value 0.993 | locus YCL011C, strain gbp2, stronger effect = lower value 1.01 | locus YCL016C, strain dcc1, stronger effect = lower value 0.994 | locus YCL029C, strain bik1, stronger effect = lower value 1 | locus YCL061C, strain MRC1, stronger effect = lower value 0.993 | locus YCL069W, strain vba3, stronger effect = lower value 1 | locus YCR088W, strain abp1, stronger effect = lower value 1.01 | locus YDL005C, strain med2, stronger effect = lower value 1.01 | locus YDL035C, strain GPR1, stronger effect = lower value 0.937 | locus YDL040C, strain nat1, stronger effect = lower value 0.989 | locus YDL074C, strain BRE1, stronger effect = lower value 0.916 | locus YDL101C, strain DUN1, stronger effect = lower value 0.96 | locus YDL185W, strain tfp1, stronger effect = lower value 0.994 | locus YDL192W, strain arf1, stronger effect = lower value 0.956 | locus YDR001C, strain nth1, stronger effect = lower value 1.01 | locus YDR069C, strain doa4, stronger effect = lower value 1.01 | locus YDR101C, strain arx1, stronger effect = lower value 0.977 | locus YDR137W, strain rgp1, stronger effect = lower value 0.961 | locus YDR159W, strain sac3, stronger effect = lower value 1.03 | locus YDR195W, strain ref2 1.01 | locus YDR297W, strain sur2, stronger effect = lower value 0.996 | locus YDR318W, strain mcm21, stronger effect = lower value 0.953 | locus YDR334W, strain swr1, stronger effect = lower value 1.01 | locus YDR335W, strain msn5, stronger effect = lower value 0.999 | locus YDR388W, stronger effect = lower value 0.991 | locus YDR392W, strain spt3, stronger effect = lower value 0.917 | locus YDR502C, strain sam2, stronger effect = lower value 0.95 | locus YEL003W, strain gim4, stronger effect = lower value 0.982 | locus YEL037C, strain rad23, stronger effect = lower value 1.01 | locus YEL061C, strain CIN8 (second series), stronger effect = lower value 1.01 | locus YEL061C, strain CIN8, stronger effect = lower value 0.974 | locus YER015W, strain faa2, stronger effect = lower value 0.996 | locus YER016W, strain bim1, stronger effect = lower value 1 | locus YER110C, stronger effect = lower value 0.98 | locus YER111C, strain swi4, stronger effect = lower value 1 | locus YER155C, strain BEM2 (second series), stronger effect = lower value 0.895 | locus YER155C, strain BEM2, stronger effect = lower value 1.01 | locus YER167W, strain BCK2, stronger effect = lower value 0.947 | locus YFR010W, strain ubp6, stronger effect = lower value 1 | locus YGL078C, strain dbp3, stronger effect = lower value 0.995 | locus YGL167C, strain pmr1, stronger effect = lower value 1.01 | locus YGL173C, strain kem1, stronger effect = lower value 1 | locus YGL227W, strain vid30, stronger effect = lower value 1.01 | locus YGL240W, strain doc1, stronger effect = lower value 0.964 | locus YGL248W, strain PDE1, stronger effect = lower value 0.907 | locus YGL253W, strain hxk2, stronger effect = lower value 1.02 | locus YGR135W, strain pre9, stronger effect = lower value 0.931 | locus YGR252W, strain gcn5, stronger effect = lower value 0.952 | locus YHR013C, strain ard1, stronger effect = lower value 1.04 | locus YHR027C, strain rpn1, stronger effect = lower value 1.01 | locus YHR030C, strain SLT2, stronger effect = lower value 0.984 and 1.06 | locus YHR079C, strain IRE1 (second series), stronger effect = lower value 0.98 | locus YHR079C, strain IRE1, stronger effect = lower value 1.02 | locus YHR094C, strain hxt1, stronger effect = lower value 0.993 | locus YHR129C, strain ARP1, stronger effect = lower value 0.957 | locus YHR142W, strain chs7, stronger effect = lower value 1.01 | locus YHR200W, strain rpn10, stronger effect = lower value 0.963 | locus YIL066C, strain RNR3, stronger effect = lower value 0.875 | locus YIL073C, strain SPO22, stronger effect = lower value 0.916 | locus YIL125W, strain kgd1, stronger effect = lower value 0.998 | locus YIR030C, strain dcg1, stronger effect = lower value 0.972 | locus YJL092W, strain hpr5, stronger effect = lower value 1.01 | locus YJL095W, strain BCK1 (second series), stronger effect = lower value 1.01 | locus YJL095W, strain BCK1, stronger effect = lower value 0.891 and 1.06 | locus YJL115W, strain asf1, stronger effect = lower value 1.01 | locus YJL129C, strain trk1, stronger effect = lower value 1.04 | locus YJL134W, strain LCB3, stronger effect = lower value 0.99 | locus YJL154C, strain vps35, stronger effect = lower value 0.997 | locus YJL164C, strain tpk1, stronger effect = lower value 0.984 | locus YJL166W, strain qcr8, stronger effect = lower value 0.991 | locus YJL168C, strain set2, stronger effect = lower value 0.992 | locus YJL187C, strain SWE1 (second series), stronger effect = lower value 0.937 | locus YJL187C, strain SWE1, stronger effect = lower value 1 | locus YJR043C, strain POL32, stronger effect = lower value 0.889 | locus YJR066W, strain TOR1, stronger effect = lower value 1 | locus YJR075W, strain HOC1, stronger effect = lower value 0.929 | locus YKL009W, strain mrt4, stronger effect = lower value 0.956 | locus YKL068W, stronger effect = lower value 1.05 | locus YKL085W, strain MDH1 (second series), stronger effect = lower value 0.978 | locus YKL085W, strain MDH1, stronger effect = lower value 0.978 | locus YKL160W, strain elf1, stronger effect = lower value 0.987 | locus YKR026C, strain gcn3, stronger effect = lower value 1.01 | locus YKR091W, strain srl3, stronger effect = lower value 1.01 | locus YLL001W, strain dnm1, stronger effect = lower value 0.978 | locus YLL026W, stronger effect = lower value 1 | locus YLL041C, strain sdh2, stronger effect = lower value 1.01 | locus YLR027C, strain aat2, stronger effect = lower value 1.01 | locus YLR058C, strain SHM2, stronger effect = lower value 0.958 | locus YLR102C, strain apc9, stronger effect = lower value 0.978 | locus YLR113W, strain HOG1, stronger effect = lower value 1.02 | locus YLR221C, strain rsa3, stronger effect = lower value 0.992 | locus YLR258W, strain gsy2, stronger effect = lower value 1.01 | locus YLR262C, strain YPT6 (second series), stronger effect = lower value 0.969 | locus YLR268W, strain sec22, stronger effect = lower value 0.925 | locus YLR320W, strain mms22, stronger effect = lower value 0.983 | locus YLR342W, strain FKS1 (second series), stronger effect = lower value 0.794 | locus YLR342W, strain FKS1, stronger effect = lower value 1.02 | locus YLR357W, strain rsc2, stronger effect = lower value 0.988 | locus YLR370C, strain arc18, stronger effect = lower value 1.01 | locus YLR371W, strain rom2, stronger effect = lower value 0.973 | locus YLR384C, strain iki3, stronger effect = lower value 1.01 | locus YML016C, strain PPZ1, stronger effect = lower value 0.976 | locus YML032C, strain rad52, stronger effect = lower value 0.965 | locus YML120C, strain ndi1, stronger effect = lower value 0.998 | locus YML124C, strain tub3, stronger effect = lower value 0.971 | locus YMR058W, strain fet3, stronger effect = lower value 1 | locus YMR078C, strain ctf18, stronger effect = lower value 0.963 | locus YMR125W, strain sto1, stronger effect = lower value 1.02 | locus YMR129W, stronger effect = lower value 1 | locus YMR205C, strain PFK2, stronger effect = lower value 0.997 | locus YMR223W, strain ubp8, stronger effect = lower value 0.971 | locus YMR231W, strain pep5, stronger effect = lower value 0.986 | locus YMR263W, strain SAP30, stronger effect = lower value 0.966 | locus YMR307W, strain GAS1, stronger effect = lower value 0.966 | locus YNL067W, strain RPL9B, stronger effect = lower value 0.943 | locus YNL071W, strain lat1, stronger effect = lower value 1.01 | locus YNL153C, strain GIM3, stronger effect = lower value 0.93 | locus YNL183C, strain NPR1, stronger effect = lower value 0.975 | locus YNL209W, strain ssb2, stronger effect = lower value 0.996 | locus YNL248C, strain rpa49, stronger effect = lower value 0.986 | locus YNL250W, strain rad50, stronger effect = lower value 1 | locus YNL271C, strain bni1, stronger effect = lower value 0.979 | locus YNL298W, strain CLA4, stronger effect = lower value 0.982 | locus YNL322C, strain KRE1 (second series), stronger effect = lower value 1.01 | locus YNL322C, strain KRE1, stronger effect = lower value 0.945 | locus YNR049C, strain mso1, stronger effect = lower value 1.02 | locus YNR052C, strain pop2, stronger effect = lower value 0.997 | locus YOL012C, strain htz1 0.678 | locus YOL147C, strain pex11, stronger effect = lower value 0.975 | locus YOR001W, strain rrp6, stronger effect = lower value 0.997 | locus YOR061W, strain CKA2, stronger effect = lower value 0.978 | locus YOR069W, strain VPS5, stronger effect = lower value 0.982 | locus YOR070C, strain gyp1, stronger effect = lower value 0.981 | locus YOR080W, strain dia2, stronger effect = lower value 1 | locus YOR083W, strain WHI5, stronger effect = lower value 0.981 | locus YOR106W, strain vam3, stronger effect = lower value 0.981 | locus YOR136W, strain idh2, stronger effect = lower value 1 | locus YOR144C, strain elg1, stronger effect = lower value 0.975 | locus YOR231W, strain MKK1, stronger effect = lower value 1.04 | locus YOR265W, strain rbl2, stronger effect = lower value 1.02 | locus YOR270C, strain vph1, stronger effect = lower value 0.973 | locus YOR290C, strain snf2, stronger effect = lower value 0.962 | locus YOR316C, strain cot1, stronger effect = lower value 0.993 | locus YPL051W, strain arl3, stronger effect = lower value 0.978 | locus YPL078C, strain atp4, stronger effect = lower value 0.968 | locus YPL106C, strain sse1, stronger effect = lower value 1.02 | locus YPL240C, strain hsp82, stronger effect = lower value 1 | locus YPL256C, strain CLN2, stronger effect = lower value 1.05 | locus YPR119W, strain clb2, stronger effect = lower value 0.975 | locus YPR141C, strain kar3, stronger effect = lower value 0.991 | locus YPR167C, strain met16, stronger effect = lower value 0.963 | strain wtn01, stronger effect = lower value 0.931
